C8 TRAIL sens: sensitizes caspase-8 expressing cells to TRAIL; NB7+C8 cells + TRAIL, ATPlite viability luminescence; inhibition (viability loss, TRAIL sensitization), % at 10 µM; 360,000 tested, 1% active;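 active means compounds causing at least 50% loss of cell viability in the single-dose screen, relative to plate controls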
PPC-1+TRAIL kill: PPC-1 cancer cell killing with TRAIL present | cell killing (% activity), % at 4 µM or 5 µM | 220,000 tested, 0.41% active | PPC-1 cells + TRAIL, ATPLite viability luminescence;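 active means cell killing above 50% in the first pass at 4 µM, then a duplicate retest at 5 µM averaging 50% or more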
Platelet DG rel: modulates dense granule release in human platelets; 300,000 tested, 0.22% active; human platelet-rich plasma, SFLLRN dense granule ATP release, luminescence; inhibition, %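 (compounds screened at 7.5 µM in platelet-rich plasma)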; AID 1663;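 active means mean replicate score, as percent of positive control, at or above 50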
HSP90 refold inh: HSP90 refolding inhibition in rabbit reticulocyte lysate | inhibition, % at 5.6 µM | luciferase refolding luminescence, 3 h | 290,000 tested, 0.91% active;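 active means inhibition above the screen-wide mean plus 3 SD, computed separately per campaign, cut at about 16% in these data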;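 further: inhibitors lower the luminescence because luciferase stays unfolded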
TWEAK Fn14 block: blocks TWEAK-Fn14 interaction in a reporter cell assay. TWEAK-stimulated Fn14 reporter cells, luciferase luminescence, 8 h. inhibition, % at 10 µM. 360,000 tested, 2% active; in the data active means inhibition above about 50%
TROY NFkB inh: blocks TROY-dependent signaling in reporter cells; 360,000 tested, 0.98% active; Q293 LMP1-TROYcd NF-kB luciferase reporter, 4 h; inhibition, % at 10 µM;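 active means compounds whose plate-normalised and pattern-corrected inhibition of the luciferase reporter signal at the single screening dose is 50% or more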
Large screens that a line does not name were inactive; ! = not active in a repeat. Rows were chosen to be rich in hits. Some 3.5% of all compounds tested hit in one or more screens of this group.

N#C/C(=C\c1ccc(O)c(O)c1)C(=O)c1ccc(O)c(O)c1	TWEAK Fn14 block 63 (no result: PPC-1+TRAIL kill, Platelet DG rel, HSP90 refold inh)
O=Cc1s/c(=N\S(=O)(=O)c2ccccc2)n(CCCCl)c1Cl	C8 TRAIL sens 60.6, TWEAK Fn14 block 96.2
CC1=C(C(=O)OCC2CCCO2)C(c2ccc(C)cc2)C2=C(CC(C)(C)CC2=O)N1 (stereo not given)	none
C=CCOC(=O)/C(=C\c1ccccc1)NC(=O)c1ccc(C)cc1	TROY NFkB inh 51
O=C(Nc1ccc(CN2CCOCC2)cc1)c1ccc(Br)cc1	none (no result: PPC-1+TRAIL kill)
O=C1C(=Cc2cn(-c3ccccc3)nc2-c2ccc(OCc3ccc(Cl)cc3)cc2)SC(=S)N1CCS(=O)(=O)O	TWEAK Fn14 block 62 (no result: PPC-1+TRAIL kill, Platelet DG rel, HSP90 refold inh)
Cc1ccc(S(=O)(=O)NC(=O)NC2=NC(C)(C)N(c3ccc(Cl)c(Cl)c3)C(N)=N2)cc1	C8 TRAIL sens 81.6 (no result: PPC-1+TRAIL kill, Platelet DG rel, HSP90 refold inh)
COC(=O)C1=C(C)N(Cc2ccccc2)C(=NCc2ccccc2)N[C@H]1c1cccc(C(F)(F)F)c1	C8 TRAIL sens 78 (no result: PPC-1+TRAIL kill, Platelet DG rel, HSP90 refold inh)
CC1Cc2ccccc2N1c1ncnc(N)c1[N+](=O)[O-] (stereo not given)	TWEAK Fn14 block 93, TROY NFkB inh 68
O=C(CN1CC(c2ccccc2)CC1=O)N/N=C/c1cc(Br)ccc1O (stereo not given)	C8 TRAIL sens 52.0
O=C(NCCCN1CCOCC1)c1cc(S(=O)(=O)N2CCCCC2)ccc1Cl	none (no result: PPC-1+TRAIL kill, Platelet DG rel, HSP90 refold inh)
Cc1ccccc1NC(=O)Nc1nc2ccc(S(C)(=O)=O)cc2s1	none
COc1ccc(C(=O)/C=C/C(=O)N(CC(=O)NC2CCCCC2)Cc2ccccc2)c(O)c1	none
COc1ccc(-c2cc(=O)oc3cc(OC(C)C(=O)NC4CC4)ccc23)cc1 (stereo not given)	none (no result: PPC-1+TRAIL kill)
Cc1ccc(-c2csc3ncn(/N=C/N(C)C)c(=O)c23)o1	TWEAK Fn14 block 98.5
O=C(CCl)Nc1ccc(Oc2cnc3ccccc3n2)cc1	C8 TRAIL sens 93
Cc1cc(S(=O)(=O)NC(=O)[C@H]2O[C@@H](n3cnc4c(N)ncnc43)[C@H](O)[C@@H]2O)ccc1Br	none (no result: PPC-1+TRAIL kill, Platelet DG rel, HSP90 refold inh)
CCOCC(=O)Nc1ccc([N+](=O)[O-])cc1C	none
Cc1cc(C(=O)Cn2nc(C(=O)O)c3ccccc3c2=O)c(C)n1CCc1ccc(F)cc1	none
CC(Sc1ccc(Cl)cc1)C(=O)Nc1ccc2c(c1)OCO2 (stereo not given)	none
CCOC(=O)c1cc2c(=O)n3cccc(C)c3nc2n(CC2CCCO2)c1=NC(C)=O (stereo not given)	TWEAK Fn14 block 92! (no result: PPC-1+TRAIL kill)
Cc1ccccc1CS(=O)(=O)Cc1ccc(C(=O)NCc2ccccn2)o1	none
COc1ccc(N=C2S/C(=C\c3ccc(N4CCOCC4)o3)C(=O)N2CCc2c[nH]c3ccccc23)cc1	TWEAK Fn14 block 97
CC(=O)Nc1ccc(Nc2nc(C)c([N+](=O)[O-])c(Nc3ccccc3)n2)cc1	TWEAK Fn14 block 66.6, TROY NFkB inh 53.2
CCOC(=O)N1CCN(c2ncnc3scc(-c4ccc(Cl)cc4)c23)CC1	none (no result: PPC-1+TRAIL kill)
Cn1ccc2cc(NC(=O)Nc3cccnc3)ccc21	none (no result: PPC-1+TRAIL kill, HSP90 refold inh)
O=C(CSc1nnc2c3ccccc3c3ccccc3c2n1)Nc1ccccc1F	Platelet DG rel 55.2
Cc1nn(C)c(C)c1NC(=O)COc1ccc(Cl)cc1Br	none (no result: PPC-1+TRAIL kill, Platelet DG rel, HSP90 refold inh)
COc1ccc(Cn2c(SCc3ccc(C)cc3)nc3cc(OC)c(OC)cc3c2=N)cc1Cl	C8 TRAIL sens 93.3
Cc1cc(=O)n2[nH]c(-c3ccccc3)cc2n1	none
O=C(OCC(=O)N1CCN(c2ccccc2)CC1)C1=COCCO1	none
Cc1cccc(NC(=S)NCc2ccc3c(c2)OCO3)c1	none
Nc1ncnc(Sc2ccccc2)c1[N+](=O)[O-]	TWEAK Fn14 block 56.7
O=C(N/N=C/c1coc2ccc(Cl)cc2c1=O)c1ccc(O)cc1	TWEAK Fn14 block 70 (no result: PPC-1+TRAIL kill)
O=C(CSCC(=O)N1CCCCC1)Nc1nc(-c2cccs2)cs1	none
C/C(=N\NC(=O)c1nn(C)c(C)c1Br)c1cccc(NC(=O)c2ccc(F)cc2)c1	C8 TRAIL sens 53
O=C(COC(=O)c1ccc(Br)cc1)NC(=O)NCc1ccccc1	none (no result: PPC-1+TRAIL kill, Platelet DG rel, HSP90 refold inh)
CC(C)c1nc2sc3c(NCc4ccco4)ncnc3c2c2c1COC(C)(C)C2	TWEAK Fn14 block 52 (no result: TROY NFkB inh)
O=C(Cc1cccs1)Nc1nc2c(ccc3ccccc32)s1	TWEAK Fn14 block 50.3
O=C(/C=C/c1cccc([N+](=O)[O-])c1)c1ccc([N+](=O)[O-])o1	TWEAK Fn14 block 97.9, TROY NFkB inh 72.5 (no result: PPC-1+TRAIL kill, HSP90 refold inh)
COc1ccccc1CNC(=O)C[C@@H]1C[C@H]2c3cc(N(C)C)ccc3O[C@H]2[C@H](CO)O1	none (no result: PPC-1+TRAIL kill, Platelet DG rel, HSP90 refold inh)
COc1ccc(N2CCN(C(=O)CSc3ncccc3-c3nc4ccccc4[nH]3)CC2)cc1	none
CCCCn1c(N)c(N(CC(C)C)C(=O)CCNC(=O)c2ccc([N+](=O)[O-])cc2)c(=O)[nH]c1=O	none (no result: PPC-1+TRAIL kill, Platelet DG rel, HSP90 refold inh)
c1ccc2nc3c(nc2c1)[nH]c1ccccc13	C8 TRAIL sens 51.9
CC(=O)[C@@]1(O)C(C)CC2C3C=C(C)C4=Cc5c(cnn5-c5ccccc5)C[C@]4(C)C3C(O)C[C@@]21C (stereo not given in full)	TROY NFkB inh 52.8
CCc1ccccc1NC(=O)CNC(=O)c1ccc(-n2cncn2)c([N+](=O)[O-])c1	none (no result: PPC-1+TRAIL kill, HSP90 refold inh)
CC(C)n1cnnc1SCC(=O)Nc1ccc(Br)cc1F	none
O=C1/C(=C/c2ccc(O)cc2)COc2ccccc21	TWEAK Fn14 block 66 (no result: PPC-1+TRAIL kill)
CN(Cc1ccccc1)C(=O)COC(=O)C12CC3CC(CC(Br)(C3)C1)C2	none (no result: PPC-1+TRAIL kill, Platelet DG rel, HSP90 refold inh)
Nc1ccc(-c2nc3ccccc3[nH]2)cc1	none
